Survival data for 63 compounds are collected here from PubChem BioAssay AID463173 (ICCB-Longwood Screening Facility, Harvard Medical School, 2010).

SMILES strings stand for the structures. In all, about 52,000 compounds went through this assay and about 4,300 (8.3%) were called active. The sample holds actives, similar compounds and a random draw of the others, so the mix is not that of the screen. Values without a mark were called inactive. Rule as the data show it: active = survival mostly below about 52% (no sharp cut-off); inactive = mostly above about 56%.

This experiment concerns DeltatarO mutant. In words: growth inhibition of S. aureus wild type versus tarO mutant, primary screen, teichoic acid synthesis inhibitors, RN4220, OD600 (AID 463173). Particulars: OD600, 18 h, active compounds read low, screened at 18.75 µg/mL (by protocol).
Consider `Cc1ccc(CN2C(=O)CN(C3CCC(C)CC3)C(=O)C2c2ccc(F)cc2)cc1` (stereo not drawn), for which the survival is 91%.

Take `Cc1cc(C)cc(NC2=C(c3ccccc3)C(=O)c3ccccc32)c1`: the survival is 39% (active).

As to `COc1cccc(NC(=O)CSc2nnc3scc(-c4ccc(Cl)cc4)n23)c1`, the survival was 52%.

Consider `CCCC12CN3CC(C)(CN(C1)C3c1cn(CC)c3ccccc13)C2=O` (stereo not drawn), for which the survival is 83%.

`CC1=Nc2cc(C(=O)NCc3ccccc3Cl)ccc2Sc2c(C)ccc(C)c21`: the survival was 79%.

Turning to `Cc1cc(NC(=O)Nc2csc3c2CCCC3)ccc1Br`, the survival was 44%.

As for `CC1Cc2ccccc2N1C(=O)CSc1nnc(-c2ccccc2)o1` (stereo not drawn), the survival was 69%.

With `Cc1csc(=Nc2ccccc2)n1-c1ccccc1`, the survival was 81%.

As to `CC(=O)N1c2ccccc2C(=O)C1N1CCN(c2ccccc2F)CC1` (stereo not drawn), the survival was 90%.

For `Cc1ccc2nc(-c3ccc(Cl)c(NC(=O)c4cccc([N+](=O)[O-])c4C)c3)oc2c1`, the survival was 126%.

Regarding `O=C(CN(C(=O)Cn1nnc(-c2ccc(F)cc2)n1)c1ccccc1C(F)(F)F)NCc1ccco1`, the survival was 98%.

Take `CCOc1ccc(C(=O)Nc2nnc(S(=O)(=O)N(CC)c3ccccc3C)s2)cc1`: the survival is 44% (active).

Turning to `Cc1c(Cl)cccc1Nc1sc(C(=O)c2ccccc2)c(N)c1S(=O)(=O)c1ccccc1`, the survival is 71%.

`COc1ccc(OC)c(Nc2c3c(nc4ccccc24)CCC3)c1`: the survival is 94%.

Regarding `CCOC(=O)c1cnc2c(C)cc(C)cc2c1Nc1ccccc1OCC`, the survival is -1% (active).

On to `COc1cc(NC(=O)Cn2c(=O)n(Cc3ccco3)c(=O)c3oc4ccccc4c32)cc(OC)c1`, for which the survival was 38% (active).

On to `CCCCC(CC)CNC(=O)c1ccc2c(=O)n(Cc3ccc(OC)cc3)c(=O)[nH]c2c1` (stereo not drawn), for which the survival is 84%.

As to `Cc1ccc(-c2cc(C(=O)Oc3ccccc3)c3cccc(C)c3n2)cc1`, the survival is 50%.

Regarding `Cc1c(Cl)cccc1NC(=O)c1cccc(NC(=O)N2CCSc3ncccc32)c1`, the survival was 80%.

Take `Cn1c(-n2cccc2)c(-c2c(-c3ccc(F)cc3)[nH]c3c2c(=O)[nH]c(=O)n3C)c(=O)[nH]c1=O`: the survival was 55%.

Consider `O=C(Oc1cccc2cccnc12)c1ccccc1`, for which the survival was 2% (active).

`Cc1ccc(-n2ncc(C(=O)NC3CCCCC3)c2C2CCN(C(=O)OC(C)(C)C)CC2)cc1`: the survival is 116%.

As to `Oc1ccccc1-c1nc(/C=C/c2ccccc2Cl)no1`, the survival is 67%.

For `COc1ccc(S(=O)(=O)Nc2cc3c(C(=O)OC(C)C)c(C)oc3c3ccccc23)cc1`, the survival is 38% (active).

`O=C(c1cnc(N2CCOCC2)c2ccccc12)N1CCN(c2ccccc2F)CC1`: the survival was 71%.

Consider `Cc1ccc(C(=O)c2cn(Cc3cccc(C)c3)c3nc(C)ccc3c2=O)cc1`, for which the survival is 54%.

Consider `Cc1ccc2[nH]cc(C(c3ccccc3)c3ccc(C)s3)c2c1` (stereo not drawn), for which the survival was 25% (active).

For `O=C(c1ccccc1Cl)N1CCN(CCc2ccccn2)CC1`, the survival is 52%.

As to `COc1ccc(C(=O)Nc2ccc(-c3cc4ccccc4oc3=O)c(C)c2)cc1OC`, the survival is 69%.

As to `CCOc1c(Br)cc(C2CC(=O)Nc3cc4c(cc32)OCO4)cc1OC` (stereo not drawn), the survival was 127%.

For `COc1ccc(CNC(=O)Cn2nc(N3CCN(c4ccccc4)CC3)ccc2=O)c(OC)c1`, the survival is -2% (active).

For `COc1ccc(NC(=O)CSc2nnc(-c3nonc3NC(C)=O)n2C)cc1Cl`, the survival is 55%.

`CCCCCC[N+]1(CCO)CCOCC1`: the survival is 81%.

On to `CCCNC(=O)c1ccc(-n2c(-c3ccccc3)cc3c2CCCCC3)cc1`, for which the survival is 103%.

Regarding `Cn1c(=O)c2c(nc(SCC(=O)Nc3ccc(F)cc3F)n2Cc2ccccc2)n(C)c1=O`, the survival was 135%.

Turning to `Cc1ccc(CNC(=O)CCCn2c(=O)c3ccccc3n(CC(=O)Nc3ccc(C)cc3)c2=O)cc1`, the survival is 89%.

As to `Cc1ccc(-c2nc3cc(NC(=O)c4cc5ccccc5o4)ccc3o2)cc1`, the survival is 72%.

For `COc1ccc(CNC(=O)CSc2ncc(S(=O)(=O)c3ccc(C)c(Cl)c3)c(=O)[nH]2)cc1`, the survival is 80%.

`Cc1ccccc1-c1nnc(CN2CCN(c3ccccn3)CC2)o1`: the survival is 120%.

As to `COc1ccccc1Cn1cc(C(=O)c2ccc(C)cc2)c(=O)c2cc(C)ccc21`, the survival was 112%.

For `Cc1oc(-c2ccccc2)nc1Cn1c(=O)cc(-c2ccccc2)c2c(C)nn(C)c21`, the survival was 92%.

On to `COc1ccc(NC(=O)CC2C(=O)N(c3ccc(OC)cc3)C(=O)N2Cc2ccc(OC)c(OC)c2)cc1` (stereo not drawn), for which the survival was 131%.

On to `O=C(Nc1ccccc1-c1nc2ccccc2s1)c1cc(Cl)cc(Cl)c1`, for which the survival is 84%.

Take `CSc1ccc(CCNC(=O)c2cnn(-c3ccccc3)c2-n2cccc2)cc1`: the survival is 46% (active).

Regarding `Cc1cccc(C)c1NC(=O)CCS(=O)(=O)c1cccc2nonc12`, the survival is 74%.

Turning to `COc1ccccc1-c1cc(C(=O)Nc2sc3c(c2C#N)CCCC3)no1`, the survival is 130%.

For the compound `CC1Cc2cc(S(=O)(=O)CCC(=O)Nc3ccc(OC(F)(F)F)cc3)ccc2N1C(=O)C1CC1` (stereo not drawn), the survival was 85%.

As to `Cc1cccc(C)c1NC(=O)CCC(=O)O`, the survival is 76%.

On to `COc1cccc(OC)c1C(=O)Nc1cccc(-c2nc3cc(C)cc(C)c3o2)c1`, for which the survival is 68%.

On to `O=C(Cn1c(=O)nc(-c2ccccc2)c2ccccc21)Nc1ccc(Cl)c(C(F)(F)F)c1`, for which the survival was 90%.

`CN(CC(=O)Nc1cccc(F)c1)S(=O)(=O)c1ccc2c(c1)n(C)c(=O)c(=O)n2C`: the survival was 102%.

Turning to `COc1cc(OC)c(NC(=O)C2CCCN(c3ncnc4c3nc3n4CCCCC3)C2)cc1Cl` (stereo not drawn), the survival is 122%.

Turning to `O=C(Cn1cc(C(=O)c2ccco2)c2ccccc21)Nc1ccccc1Cl`, the survival was 80%.

As to `COc1cc(C2C(C(=O)Nc3ccc(C)cc3C)=C(C)Nc3nc(SCc4ccccc4)nn32)cc(OC)c1OC` (stereo not drawn), the survival is 64%.

For `COc1ccc(C(=O)N(Cc2ccc(C(C)C)cc2)C2CCS(=O)(=O)C2)cc1` (stereo not drawn), the survival is 62%.

On to `C=CCc1cccc2cc(-c3nc4ccc(C)cc4[nH]3)c(=O)oc12`, for which the survival was 0% (active).

For the compound `Cc1ccc2onc(CNC(=O)N3CCN(c4cccc(C)c4C)CC3)c2c1`, the survival was 48%.

On to `COc1cccc2cc(-c3nc4ccc(C)cc4[nH]3)c(=O)oc12`, for which the survival was 98%.

In the case of `Cn1c(=O)c2cc(C(=O)NCCCN3CCN(c4ccc(F)cc4)CC3)sc2c2ccccc21`, the survival is 70%.

Regarding `COC(=O)c1c(NC(=O)COc2cc(C)ccc2C(C)C)sc2c1CCC(C)C2` (stereo not drawn), the survival was 61%.

For `CCNC(=O)c1ccc2nc(Cc3ccccc3)oc2c1`, the survival was 101%.

As to `COC(=O)c1cc(S(=O)(=O)N2CCN(c3ccc(F)cc3)CC2)cn1C`, the survival was -5% (active).

For `CC(CNC(=O)CCn1c(=O)c2cccn2c2ccc(F)cc21)c1ccccc1` (stereo not drawn), the survival is 34% (active).
